Assay results from PubChem BioAssay.
The source made the active and inactive calls.

Legend:
[1] = tested on: Human papillomavirus type 1a protein E7 (residues 44-93); assay: HPV1a E7 fragment binders on microarrays, primary screen, biochemical, small-molecule microarray, residues 44-93, 635 nm fluorescence (AID 1108); conditions: small-molecule microarray binding, fluorescence 635 nm; higher = more signal;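 further: E7 fragment applied at 1 µg/mL in TBST for 1 h at 4 C; score combines spot fluorescence with its signal to noise ratio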
[2] = modulators of HCV replicon luciferase signal, primary screen, HCV replication inhibitor project, Huh7 cells, luciferase reporter (AID 1109); conditions: 48 h, higher = more signal;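 further: huh7 hepatoma cells harbouring a luciferase neomycin HCV replicon reporter; luciferase luminescence as measure of HCV replicon replication; test concentration not given here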
[3] = molecular target: Left-right determination factor 2 (Homo sapiens) (UniProt O00292); assay: LEFTY2 binders on small-molecule microarrays, primary screen, biochemical, small-molecule microarray, 635 nm fluorescence scan (AID 1110); conditions: LEFTY2 binding, higher = more signal
[4] = molecular target: Calmodulin-1 (Homo sapiens) (UniProt P0DP23); assay: CALM1 binders on microarrays, EGTA buffer, profiling panel, biochemical, small-molecule microarray, Cy5-labelled CALM1 (AID 1111); conditions: Cy5-CALM1 binding fluorescence, higher = more signal;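 further: labelled calmodulin applied in Tris saline Tween buffer holding calcium plus EGTA and DTT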
[5] = molecular target: Calmodulin-1 (Homo sapiens) (UniProt P0DP23); assay: calcium-bound CALM1 binders on microarrays, profiling panel, artefact control for SMM control-protein annotation, biochemical, small-molecule microarray, Cy5-labelled CALM1, plus calcium (AID 1112); conditions: Cy5-CALM1 binding fluorescence, higher = more signal;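 further: score merges spot fluorescence with signal to noise from triplicate slides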
[6] = small-molecule microarray binders of probe aWnt5a, primary screen, biochemical, biotinylated probe, 635/667 nm fluorescence (AID 1113); conditions: higher = more signal;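 further: score merges 667 nm fluorescence intensity with signal-to-noise per printed feature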
[7] = small-molecule microarray binders of probe aShh, primary screen, biochemical, biotinylated probe, 635/667 nm fluorescence (AID 1114); conditions: higher = more signal;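 further: probe is biotin-labelled aShh protein from a stem cell growth factor screen; measures binding of labelled protein to compounds printed on the slide; score merges feature fluorescence at 667 nm with signal-to-noise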
[8] = small-molecule microarray binders of probe aNog, primary screen, biochemical, biotinylated probe, 635/667 nm fluorescence (AID 1115); conditions: higher = more signal;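 further: probe is biotinylated aNog protein used at 0.15 µg/mL for 1 h at 4 C; z-score combines 667 nm fluorescence of each spot with its signal to noise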
[9] = molecular target: Torsin-1A-interacting protein 1 (Homo sapiens) (UniProt Q5JTV8); assay: LAP1 binders from COS7 cell lysate, primary screen, small-molecule microarray, 635/667 nm fluorescence (AID 1116); conditions: COS7-hLAP1 lysate binding, 635 nm fluorescence, higher = more signal
[10] = molecular target: Alpha-bungarotoxin (Bungarus multicinctus) (UniProt P60615); assay: alpha-bungarotoxin binders on microarray, profiling panel, artefact control for SMM control protein annotation, biochemical, small-molecule microarray, Alexa647 label, 635/667 nm fluorescence (AID 1117); conditions: alpha-BTX-A647 binding fluorescence, higher = more signal
[11] = molecular target: Albumin (Bos taurus) (UniProt P02769); assay: bovine serum albumin binders on microarray, profiling panel, artefact control for SMM control protein annotation, biochemical, small-molecule microarray, Alexa647 label, 635/667 nm fluorescence (AID 1118); conditions: BSA-A647 binding, fluorescence 635 nm, higher = more signal;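 further: score merges 667 nm emission intensity and signal-to-noise per printed compound spot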
[12] = small-molecule microarray binders of probe aXIP, primary screen, biochemical, NeuroSMM set, 635/667 nm fluorescence (AID 1119); conditions: higher = more signal, called active from +8 up or from −8 down;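 further: probe is the protein aXip251-270 applied at 1 µg/mL to compound-printed slides; binding of probe to printed compounds measured as 667 nm fluorescence plus signal to noise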
[13] = small-molecule binders of probe aNOTCH3, primary screen, biochemical, small-molecule microarray, 635/667 nm fluorescence (AID 1120); conditions: higher = more signal;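 further: probe is a biotin-tagged antibody raised against NOTCH3 rather than NOTCH3 protein; score merges spot fluorescence near 667 nm with spot signal to noise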
[14] = small-molecule binders of probe aNOTCH2, primary screen, biochemical, small-molecule microarray, 635/667 nm fluorescence (AID 1121); conditions: higher = more signal;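 further: score merges feature fluorescence read at 667 nm with its signal to noise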
[15] = molecular target: Carbonic anhydrase 2 (Homo sapiens) (UniProt P00918); assay: CAII small-molecule binders, profiling panel, biochemical, small-molecule microarray, Alexa647-labelled CAII (AID 1122); conditions: CAII-A647 binding fluorescence, higher = more signal
[16] = COS7 lysate on small-molecule microarray, probe aHis, 635 nm (AID 1123); conditions: COS7 cell lysate, fluorescence, higher = more signal;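 further: z-score combines 667nm fluorescence intensity with signal-to-noise per printed compound spot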
[17] = compound binding in COS7 lysate, probe aLAP1, primary screen, cell lysate, small-molecule microarray (AID 1124); conditions: probe aLAP1, fluorescence, higher = more signal;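 further: lysate comes from COS7 cells expressing LAP1 and is applied at 0.3 µg/mL; score merges spot fluorescence near 667 nm with signal-to-noise over triplicate slides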
[18] = tested on: Sam68 (KHDRBS1); assay: Sam68 small-molecule binders, primary screen, biochemical, small-molecule microarray, 635 nm fluorescence (AID 1125); conditions: small-molecule microarray binding, higher = more signal;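 further: score merges 667 nm channel intensity with signal to noise over triplicate slides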
[19] = tested on: Chordin-like protein 2 (CHRDL2); assay: CHRDL2 small-molecule binders, primary screen, biochemical, small-molecule microarray, 635 nm fluorescence (AID 1126); conditions: small-molecule microarray binding, fluorescence 635 nm; higher = more signal;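 further: printed compound slides probed with Chrdl2 protein at 4 µg/mL for 1 h at 4 C; score merges 667 nm emission intensity with signal to noise over three replicate slides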
[20] = molecular target: Concanavalin-A (Canavalia ensiformis) (UniProt P02866); assay: ConA small-molecule binders, primary screen, artefact control for SMM control protein annotation, biochemical, small-molecule microarray, Alexa647 label, 635 nm (AID 1127); conditions: ConA-A647 binding fluorescence, higher = more signal;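 further: z combines 667 nm emission intensity with signal-to-noise across three replicate slides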
Chain of Concanavalin-A (Canavalia ensiformis) (P02866 whole entry, looked up): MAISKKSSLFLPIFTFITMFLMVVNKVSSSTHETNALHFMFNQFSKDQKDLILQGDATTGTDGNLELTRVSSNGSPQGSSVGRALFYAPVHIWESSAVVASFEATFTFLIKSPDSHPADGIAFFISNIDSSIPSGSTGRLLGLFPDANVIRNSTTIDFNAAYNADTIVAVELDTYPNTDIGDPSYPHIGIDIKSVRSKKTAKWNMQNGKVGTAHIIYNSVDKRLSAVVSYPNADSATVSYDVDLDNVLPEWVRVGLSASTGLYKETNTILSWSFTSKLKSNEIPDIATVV

Chain of Alpha-bungarotoxin (Bungarus multicinctus) (P60615 whole entry, looked up): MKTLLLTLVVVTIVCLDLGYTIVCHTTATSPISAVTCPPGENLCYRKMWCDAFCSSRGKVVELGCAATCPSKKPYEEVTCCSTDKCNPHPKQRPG
Chain of Left-right determination factor 2 (Homo sapiens) (O00292 whole entry, looked up): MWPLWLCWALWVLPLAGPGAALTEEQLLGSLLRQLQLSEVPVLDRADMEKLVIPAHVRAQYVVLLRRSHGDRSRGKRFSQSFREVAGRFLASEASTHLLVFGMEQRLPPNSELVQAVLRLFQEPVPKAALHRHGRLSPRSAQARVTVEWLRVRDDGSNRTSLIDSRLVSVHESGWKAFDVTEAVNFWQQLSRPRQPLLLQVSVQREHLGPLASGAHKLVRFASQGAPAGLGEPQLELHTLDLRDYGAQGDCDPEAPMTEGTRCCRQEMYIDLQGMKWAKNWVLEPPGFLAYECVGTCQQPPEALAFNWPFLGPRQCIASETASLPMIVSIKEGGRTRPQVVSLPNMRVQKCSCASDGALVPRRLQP
Chain of Torsin-1A-interacting protein 1 (Homo sapiens) (Q5JTV8 whole entry, looked up): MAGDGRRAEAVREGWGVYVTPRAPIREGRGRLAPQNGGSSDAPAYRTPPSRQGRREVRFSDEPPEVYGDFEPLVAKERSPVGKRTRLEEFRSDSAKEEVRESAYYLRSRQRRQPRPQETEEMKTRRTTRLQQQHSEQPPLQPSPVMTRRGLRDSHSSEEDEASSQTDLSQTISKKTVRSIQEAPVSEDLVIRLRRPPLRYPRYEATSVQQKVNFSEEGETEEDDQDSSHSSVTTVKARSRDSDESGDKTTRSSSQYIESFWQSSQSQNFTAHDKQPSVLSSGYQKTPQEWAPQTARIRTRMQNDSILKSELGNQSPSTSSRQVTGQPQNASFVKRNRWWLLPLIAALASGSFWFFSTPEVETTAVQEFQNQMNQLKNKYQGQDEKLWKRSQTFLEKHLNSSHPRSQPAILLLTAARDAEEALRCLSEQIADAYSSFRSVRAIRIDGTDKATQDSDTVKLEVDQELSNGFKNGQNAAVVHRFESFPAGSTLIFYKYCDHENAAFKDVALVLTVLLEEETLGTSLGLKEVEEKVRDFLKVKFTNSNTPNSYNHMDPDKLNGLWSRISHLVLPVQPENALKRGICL
Chain of Albumin (Bos taurus) (P02769 whole entry, looked up): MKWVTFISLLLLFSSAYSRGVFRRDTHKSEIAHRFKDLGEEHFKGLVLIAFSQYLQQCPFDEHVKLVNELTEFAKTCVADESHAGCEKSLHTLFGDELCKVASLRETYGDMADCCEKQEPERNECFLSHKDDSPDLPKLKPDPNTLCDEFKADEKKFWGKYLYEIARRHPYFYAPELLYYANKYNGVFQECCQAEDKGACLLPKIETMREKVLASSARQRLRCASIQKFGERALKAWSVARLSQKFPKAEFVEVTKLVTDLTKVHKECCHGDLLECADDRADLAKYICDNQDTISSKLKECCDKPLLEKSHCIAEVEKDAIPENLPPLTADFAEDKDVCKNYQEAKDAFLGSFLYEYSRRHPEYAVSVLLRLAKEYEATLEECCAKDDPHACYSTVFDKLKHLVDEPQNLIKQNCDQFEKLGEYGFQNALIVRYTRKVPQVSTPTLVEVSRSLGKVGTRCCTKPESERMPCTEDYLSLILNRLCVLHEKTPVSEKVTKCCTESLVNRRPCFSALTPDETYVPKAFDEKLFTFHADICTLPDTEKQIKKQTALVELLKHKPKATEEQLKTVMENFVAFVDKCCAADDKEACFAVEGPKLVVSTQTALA

| SMILES | composite z-score [1] | z-score [2] | composite z-score [3] | composite z-score [4] | composite z-score [5] | composite z-score [6] | composite z-score [7] | composite z-score [8] | composite z-score [9] | composite z-score [10] | composite z-score [11] | composite Z-score [12] | composite z-score [13] | composite z-score [14] | composite z-score [15] | composite z-score [16] | composite z-score [17] | composite z-score [18] | composite z-score [19] | composite z-score [20] |
| --- | --- | --- | --- | --- | --- | --- | --- | --- | --- | --- | --- | --- | --- | --- | --- | --- | --- | --- | --- | --- |
| COc1ccc(C(O)C2C=CC3C(=O)N(C)C(=O)C3N2N2CCCCC2)cc1OCc1ccccc1 (stereo not given) | 1.34 | 0.421 | 0.0446 | 0.747 | 0.738 | 0.0391 | 0.462 | 1.63 | 0.68 | 1.87 | 0.728 | 0.248 (inactive) | 0.13 | -0.0546 | 0.38 | 1.71 | 0.445 | 1.29 | -0.651 | 1.12 |
| COCCOC(=O)N1C(=O)[C@@]2(c3cc(C#CCC(C(=O)OC)C(=O)OC)ccc31)[C@H](C(=O)N1CCN(c3ncccn3)CC1)[C@H]1C(=O)O[C@H](c3ccccc3)[C@H](c3ccccc3)N1[C@@H]2c1ccc(O)cc1 | 0.435 | -0.513 | 0.394 | 1.22 | 0.601 | 0.0077 | 0.272 | 0.0574 | 0.518 | 1.71 | 0.752 | 0.394 (inactive) | -0.0343 | -0.0956 | 0.55 | 1.48 | 0.695 | 1.3 | -0.358 | 1.01 |
| COc1cc(Cc2cc3c(c(CCc4ccccc4)n2)[Si](C(C)C)(C(C)C)OC3)cc(OC)c1OC | -0.0207 | -2.14 | 0.131 | -0.358 | -0.182 | -0.156 | 0.0796 | -0.158 | -0.214 | -0.044 | -0.237 | -0.334 (inactive) | -0.0697 | -0.165 | 0.0001 | -0.177 | -0.0868 | -0.0118 | 0.182 | 0.255 |
| CCN1C(C)=C(C(=O)OC)[C@@H](c2ccccc2)N2C(=O)[C@](O)(C(=O)OC)[C@@H](c3ccccc3)C(C(=O)c3ccccc3)=C12 | 0.474 | -1.15 | 0.499 | 0.0865 | 0.0844 | -0.0685 | 0.166 | 0.158 | 0.653 | 0.232 | 0.325 | 0.111 (inactive) | 0.541 | -0.112 | 0.401 | 0.915 | 0.629 | 0.723 | 0.309 | 0.352 |
| NC(=O)[C@H]1[C@@H]2C(=O)O[C@@H](c3ccccc3)[C@@H](c3ccccc3)N2[C@@H](c2ccc(O)cc2)[C@]12C(=O)Nc1ccc(C#CCCO)cc12 | -1.74 | 0.179 | -1.05 | -0.742 | 0.661 | -0.175 | -0.0769 | -0.158 | -0.819 | -1.58 | 0.0103 | 0.049 (inactive) | -0.125 | -0.0645 | 0.72 | -0.119 | 0.0482 | -1.09 | -0.92 | -1.78 |
| O=C1O[C@@H](c2ccccc2)[C@@H](c2ccccc2)N2[C@@H](c3ccc(O)cc3)[C@]3(C(=O)Nc4ccc(C#CC5(O)CCCCCC5)cc43)[C@@H](C(=O)Nc3nc4ccccc4s3)[C@H]12 | -0.423 | -0.56 | 0.494 | 0.395 | 0.253 | 0.245 | -0.35 | 1.15 | 1.18 | 1.91 | 0.839 | 0.751 (inactive) | 0.173 | 0.0943 | 0.0181 | 1.95 | 0.807 | 1.35 | 0.896 | 1.08 |
| C=CCC(OC(C)=O)[C@@H]1[C@@H](N(Cc2ccc(-c3cccc(C(F)(F)F)c3)o2)C(=O)Cc2ccc(F)cc2)c2cc(OCCCO)ccc2N1C(=O)c1ccc(-c2ccccc2)cc1 (stereo not given in full) | -0.741 | -0.583 | -0.689 | -0.679 | 0.671 | -0.154 | 0.0899 | 0.172 | 0.14 | -0.227 | -0.701 | -0.014 (inactive) | -0.0996 | -0.154 | -0.215 | -0.197 | 0.0045 | -0.443 | -0.294 | -1.04 |
| C=C(C)[C@@H]1CC=C(C(O)C2C=CC3C(=O)NC(=O)C3N2Nc2ccccn2)CC1 (stereo not given in full) | 0.355 | -0.308 | 1.57 | 0.206 | -0.815 | 0.116 | 0.358 | 0.145 | 1.06 | 2.09 | -0.27 | 0.804 (inactive) | 0.441 | 0.0179 | 0.809 | 1.37 | 0.759 | 1.31 | 1.61 | 1.14 |
| C=CCC(OC(C)=O)[C@@H]1[C@@H](N(Cc2cccc3ccccc23)C(=O)c2ccc(C)cc2)c2cc(OCCCO)ccc2N1C(=O)c1ccc(-c2ccccc2)cc1 (stereo not given in full) | 0.479 | -0.852 | 0.111 | -0.355 | -0.065 | -0.135 | -0.273 | -0.241 | -0.144 | -0.218 | -0.0575 | -0.0961 (inactive) | 0.102 | -0.0398 | 0.507 | 0.143 | -0.105 | -0.087 | 0.114 | -0.227 |
| Cc1ccc(N2C(=O)c3ccccc3[C@@H](C(=O)NCc3ccccc3)[C@@H]2c2ccc(CO)cc2)nc1 | -0.752 | -0.139 | -0.292 | -0.869 | -0.313 | -0.148 | 0.901 | -0.361 | 0.776 | -0.326 | -1.29 | -0.816 (inactive) | -0.0328 | -0.0272 | 0.451 | 3.91 | -0.0641 | -0.931 | 0.465 | -1.28 |
| CCCNC(=O)[C@@H]1c2ccccc2C(=O)N(Cc2cc(F)cc(C(F)(F)F)c2)[C@H]1c1ccc(CO)cc1 | 0.0588 | -0.901 | 0.498 | 1.04 | -0.263 | 0.0079 | 0.188 | -0.154 | 1.44 | 1.21 | -0.0179 | 0.457 (inactive) | 0.193 | 0.171 | 0.584 | 2.2 | -0.273 | 1.3 | 0.341 | 1.14 |
| CC(C)NC(=O)[C@@]1(Cc2ccccc2I)c2ccccc2C(=O)N(C2CCCCC2)[C@H]1c1ccc(CO)cc1 | 1.46 | -1.21 | 0.398 | 1.48 | 0.458 | -0.0792 | 0.448 | 0.982 | 0.977 | 1.32 | 0.965 | 0.256 (inactive) | 0.233 | 0.076 | 0.312 | 2.55 | 0.429 | 1.31 | 0.127 | 1.1 |
| CN1C(=O)C2C=CC(C(O)C3CC=CCC3)N(Nc3ccccc3)C2C1=O (stereo not given) | 1.24 | -0.556 | 0.76 | 1.55 | 0.129 | -0.0792 | -0.0289 | 0.897 | 0.764 | 1.58 | 0.598 | -0.442 (inactive) | 0.351 | 0.0697 | 0.715 | 2.75 | -0.147 | 1.3 | 0.912 | 0.955 |
| O=C1O[C@H](c2ccccc2)[C@H](c2ccccc2)N2[C@H]1[C@@H](C(=O)NC[C@H](O)c1ccccc1)[C@]1(C(=O)Nc3ccc(C#CC4(O)CCCCCC4)cc31)[C@H]2c1ccc(OCCO)cc1 | 1.27 | -2.41 | -0.12 | 0.67 | 0.623 | -0.0276 | -0.106 | 0.319 | 0.933 | 1.41 | 0.579 | 0.248 (inactive) | 0.108 | -0.109 | 0.603 | 1.92 | -0.0049 | 1.31 | 0.088 | 1.16 |
| C=C(CCCC)C(=O)CC[C@@H](OC(=O)c1cccnc1)c1cccc(OCCO)c1 | -0.0891 | -3.58 | 0.0009 | -0.708 | -1.47 | -0.0213 | -0.0977 | 0.314 | 0.469 | 1.76 | -1.06 | -0.123 (inactive) | 0.0351 | -0.148 | 0.15 | 0.0383 | 0.0475 | 0.789 | 0.207 | -0.158 |
